HIF activator = HIF pathway transcriptional activation; activation, % at 7.5 µM (by protocol); U2OS HRE-luciferase reporter, luminescence; normalized: DMSO 0%, desferrioxamine 100%; 300,000 compounds, 0.32% hits; AID 1910;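 active = mean activation of at least 10% of the iron chelator positive control signal, with at least half of replicates also reaching 10%; inconclusive = mean and replicate majority disagree about reaching 10%; inactive = mean and most replicates under 10%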
Calb FLC = C. albicans growth modulation with fluconazole; C. albicans CaCi-2 (fluconazole-resistant clinical isolate) + fluconazole, Alamar Blue growth, 48 h; growth inhibition, % (no concentration beside the values); 300,000 compounds, 0.57% hits; AID 1979;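 active = growth inhibition above about 58% in most replicates, limit read from the data, passing the limit was not always enough; inconclusive = exactly half the replicates above a set limit; inactive = most replicates below a set limit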;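 also: all wells also contain fluconazole at 8 µg/ml as a sub-toxic cotreatment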
TNF death inh = TNF-alpha cell death inhibition in Jurkat FADD-/- cells. Jurkat FADD-/- TNF necroptosis rescue, ATP luminescence, 24 h; 0 = TNF only, 100 = no-TNF cells. activation (protection from cell death), % at 10 µM. 220,000 compounds, 0.068% hits. AID 463075;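 active = activation, meaning protection from cell death, of at least 50% relative to plate controls; inactive = activation below 50%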;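 also: necroptosis triggered by 40 ng/mL TNF-alpha added together with compound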
zVAD death inh = blocks zVAD induced death of L929 cells. L929 zVAD necroptosis rescue, ATP luminescence, 24 h; with zVAD 60 µM. viability rescue, % at 10 µM. 220,000 compounds, 0.38% hits;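 active = activation, scaled between plate controls, above about 75%, limit read from the data; inactive = activation under that limit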
A number is an active result; - = inactive; ? = inconclusive; . = not tested or not shown. This is a sample that favours compounds with a hit; in the whole collection about 1.1% have one here.

SMILES	HIF activator	Calb FLC	TNF death inh	zVAD death inh
Cc1ccc(NC(=O)CSc2nnc(/N=C/N(C)C)s2)cc1	-	-	-	-
Cc1ccc(CSc2nnc(-c3ccncc3)n2C)cc1	-	-	-	-
S=C(Nc1ccc(Cl)cc1)Nc1ccc2c(c1)OCCO2	.	81	.	.
COc1cccc(/C=N/NC(=O)c2ccc([N+](=O)[O-])cc2Cl)c1O	11	-	-	-
COc1cc([N+](=O)[O-])cc(/C=N/NC(=O)c2cc(-c3ccccc3)nc3ccccc23)c1O	-	89	-	-
Cc1ccccc1CS(=O)(=O)CC(O)CN1CCCC1=O (centres undefined)	-	-	.	.
Cc1nn(-c2ccccc2)c(C)c1C(=O)NCc1ccc(S(N)(=O)=O)cc1	-	-	.	.
CC1CN(c2nc3ccccn3c(=O)c2/C=C(\C#N)C(N)=O)CC(C)O1 (centres undefined)	-	-	-	-
COc1ccc(NC(=O)Nc2c(O)ccc3ccccc23)cc1	-	-	.	.
O=C(CCc1ccccc1)Nc1ccnn1C1CCN(C/C=C/c2ccccc2)CC1	434.5	-	.	.
CCC(Sc1nc(C)cc(=O)[nH]1)C(=O)Nc1sc2c(c1C#N)CCCC2 (centres undefined)	23	-	-	-
CCc1ccc(-c2c(C)sc(NC(C)=O)c2C(N)=O)cc1	-	-	-	78
CCCCCCCCCn1c2c(c(=N)c3c1CCC3)CCCC2	-	105	-	-
CN(CCS(=O)(=O)c1ccc(Cl)cc1)Cc1cccnc1	115.8	-	-	-
O=C(O)c1ccccc1C(=O)NNc1ccc(F)cc1	-	101.9	-	-
COc1ccc(N/C=C\C(=O)c2ccc3c(c2)OCO3)cc1	12.6	-	-	-
Cc1cnc(NC(=O)c2cccs2)s1	-	-	.	.
CS(=O)(=O)c1nc(-c2cccs2)cc(C(F)(F)F)n1	-	97	-	-
Cc1nnc(NC(=O)c2ccc(S(=O)(=O)N(C)Cc3ccccc3)cc2)o1	-	87	-	-
O=C(CSCc1ccco1)N1CCc2ccccc21	-	-	.	.
COc1cc(OC)cc(C(=O)Nc2ccc(S(=O)(=O)Nc3ccccn3)cc2)c1	-	-	.	.
CCOc1ccc(NC(=O)C2CCN(S(=O)(=O)c3ccc4c(c3)N(C(C)=O)CCO4)CC2)cc1	25	-	.	.
Cc1ccc(C)c(NC(=O)c2cnn3ccccc23)c1	-	-	-	84.6
COc1cccc(/C=N/NC(=O)C(=O)Nc2ccccc2OC(F)(F)C(F)F)c1O	26	109	-	-
CC1CN(c2nc3ccccn3c(=O)c2/C=C(\C#N)C(=O)N2CCOCC2)CC(C)O1 (centres undefined)	18.5	-	-	-
SMILES	HIF activator	Calb FLC	TNF death inh	zVAD death inh
O=C(CN1CCC(C(=O)c2ccc(Cl)cc2)CC1)Nc1ccc2c(c1)OCCO2	74	-	-	-
COc1ccc(-c2csc(NC3=NCCCCC3)n2)cc1	-	-	-	-
CCN(CC(=O)Nc1ccccc1C(F)(F)F)C(=O)CCc1c(C)[nH]c(=O)c(C#N)c1C	-	-	.	.
COc1ccc(-c2csc(NNC3=NCCCCC3)n2)cc1	205	-	-	-
Cc1ccc(NC(=O)NCCCl)cc1S(=O)(=O)N1CCOCC1	-	-	-	-
Cc1scc(C(=O)N/N=C/c2ccc([N+](=O)[O-])o2)c1C	-	90	.	.
Cc1cc(SCC(=O)N/N=C/c2ccc(O)c(O)c2O)c(C)cc1Br	36	107	-	-
COc1cccc(F)c1C(C[N+](=O)[O-])c1c(N)n(C)c(=O)n(C)c1=O (centres undefined)	-	101	-	-
COC(C(=O)Nc1ccccc1F)c1ccccc1 (centres undefined)	-	-	83.9	-
Cc1ccc(CNS(=O)(=O)c2c(C)[nH]c(C)c2C(=O)N2CCCCC2)o1	-	-	.	.
O=Nc1ccc(O)c2ncccc12	-	-	-	-
N#Cc1c(NC(=O)C2CC(c3ccccc3Cl)=NO2)sc2c1CCC2 (centres undefined)	.	-	-	-
O=C(NNc1ccccc1)C(CCO)C(=O)NNc1ccccc1	-	100	-	-
CCc1ccc(N2CC(C(=O)N/N=C/c3cc([N+](=O)[O-])ccc3O)CC2=O)cc1 (centres undefined)	-	106	-	-
Cc1cccc(C(=O)NCCCNC(=O)c2ccc(C)nc2)c1	-	-	.	.
O=C(O)c1ccc2c(c1)[C@@H]1C=CC[C@@H]1[C@H](c1ccccn1)N2	-	110	-	-
CN1CCN(C(c2ccc(Cl)cc2)c2cc(Cl)c3cccnc3c2O)CC1 (centres undefined)	-	-	.	.
CN1C(=O)c2ccc(C(=O)NCc3ccco3)cc2C1=O	-	-	.	.
Cc1ccc(S(=O)(=O)N2CCC(C(=O)OCC(=O)N(C)CC(=O)Nc3ccc(F)cc3)CC2)cc1C	-	-	.	.
CCN1C(=NCc2ccco2)N[C@@H](c2cccc(F)c2)C(C(=O)OC)=C1C	-	-	.	.
COc1ccc(NC(=O)/C(C#N)=C\c2ccc(N3CCOCC3)o2)cc1	-	103	-	-
CC1(C)c2cc(Cl)ccc2-n2c1cc(O)c(-c1ccccc1)c2=O	-	-	-	-
CC(O)CC(C(=O)NNc1ccccc1)C(=O)NNc1ccccc1 (centres undefined)	-	?	-	-
Cc1c(C(=O)NCc2ccccn2)sc2nc(-c3ccccc3)cn12	-	-	-	-
COc1ccc(C(=O)N/N=C(\C)c2ccc3c(c2)C2C=CCC2C(c2ccccc2)N3)cc1 (centres undefined)	.	.	-	.
SMILES	HIF activator	Calb FLC	TNF death inh	zVAD death inh
O=CN1N=C(c2ccccc2)CC1c1ccccc1[N+](=O)[O-] (centres undefined)	-	-	-	-
CCCCCCCCn1c2c(c(=N)c3ccccc31)CCC2	-	?	-	-
Cc1cc(NC(=O)CCCS(=O)(=O)c2nc(-c3cccs3)cc(C(F)(F)F)n2)no1	13	-	-	-
O=C(CCS(=O)(=O)c1ccccc1)Nc1nc2cc3c(cc2s1)OCCO3	-	81.9	.	.
CCOC(=O)c1[nH]cnc1N=Nc1c(O)ccc2ccccc12	37.8	-	-	-
CCOc1ccc(CN(C(=O)c2oc3ccccc3c2C)C2CCS(=O)(=O)C2)cc1 (centres undefined)	-	101	-	-
O=C(CCCOc1ccc(Cl)cc1Cl)N/N=C/c1ccccc1	-	-	-	-
O=[N+]([O-])c1nn(-c2cccc(Cl)c2)n(O)c1=NCc1cccnc1	-	-	-	-
Cc1c(Cl)ccc2c1NC(=O)[C@]21N[C@@H](Cc2ccccc2)[C@H]2C(=O)N(c3ccc(F)cc3)C(=O)[C@H]21	-	89	-	-
COc1ccc(C2Nc3ccccc3C(=O)N2O)cc1OC (centres undefined)	-	97.4	-	-
O=[N+]([O-])c1ccc(N/N=C/c2ccc(O)c(O)c2O)c(S(=O)(=O)N2CCOCC2)c1	-	100	-	-
Cc1ccc(C)c(NC(=O)CN(C)C(=O)c2cc3c(s2)CCCCC3)c1	-	-	.	.

Compound activity: PubChem, several laboratories
